Experimental data: PubChem BioAssay (EPA / NIEHS)
Inconclusive results are not listed. Some structures have more than one record in an assay (separate samples or runs), and their calls can disagree. Activity calls are given as the source filed them. Rule for the calls: active = hit-call score of the fitted dose curve at least 0.9, where 1 is the maximum; inconclusive = response in the unintended direction; inactive = score below 0.9.

Experiments:
[1] = TOX21_p53_BLA_p3_viability: Viability Assessment in the Tox21 HCT-116 p53 Agonism Beta-lactamase Assay, Phase 3 (AID 2283593);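 note: cells exposed to compound for 16 h before reading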
How it was run: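 HCT-116 cells (4000/well) rested 5 h at 37C, then got DMSO compounds by pin tool (217-fold dilution) for 16 h at 37C, 5% CO2. After the bla read, CellTiter-Glo was added and luminescence read at 30 min, room temperature.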

[2] = TOX21_p53_BLA_p5_viability: Viability Assessment in the Tox21 HCT-116 p53 Agonism Beta-lactamase Assay, Phase 5 (AID 2283600)
How it was run: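 4000 cells/well; 5 h pre-incubation; DMSO compounds pin-transferred, 217-fold dilution; 16 h, 37C/5% CO2; CCF4-AM 2 h RT; CellTiter-Glo 30 min RT; luminescence.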

[3] = target: Cellular tumor antigen p53 (Homo sapiens) (UniProt P04637); experiment: TOX21_p53_BLA_p4_ratio: Tox21 HCT-116 p53 Agonism Beta-lactamase Assay, Ratio, Phase 4 (AID 2283601)
How it was run: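 HCT116 cells carrying an inducible beta-lactamase reporter were plated at 4000 cells/well, rested 5 h, then exposed to compounds in DMSO (217-fold dilution) for 16 h at 37C. CCF4-AM substrate was loaded 2 h at room temperature; 460/530 nm emission ratio scored gain-of-signal versus DMSO.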

[4] = target: Cellular tumor antigen p53 (Homo sapiens) (UniProt P04637); experiment: TOX21_p53_BLA_p3_ratio: Tox21 HCT-116 p53 Agonism Beta-lactamase Assay, Ratio, Phase 3 (AID 2283596)
How it was run: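 HCT116 p53-bla cells (4000/well) given compound in DMSO (217-fold dilution) after 5 h, incubated 16 h at 37C. CCF4-AM substrate 2 h at room temperature; 460/530 nm emission ratio, gain fitted against DMSO.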

[5] = TOX21_p53_BLA_p4_viability: Viability Assessment in the Tox21 HCT-116 p53 Agonism Beta-lactamase Assay, Phase 4 (AID 2283597);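 note: hits lower the luminescence signal meaning cytotoxicity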
How it was run: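 Cells plated, 5 h pre-incubation; DMSO compounds pinned (217-fold dilution); 16 h, 37C/5% CO2; CCF4-AM 2 h RT; CellTiter-Glo 30 min RT; luminescence read.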

[6] = target: Cellular tumor antigen p53 (Homo sapiens) (UniProt P04637); experiment: TOX21_p53_BLA_p5_ratio: Tox21 HCT-116 p53 Agonism Beta-lactamase Assay, Ratio, Phase 5 (AID 2283599)
How it was run: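 HCT-116 cells carrying a p53-inducible beta-lactamase reporter were seeded at 4000 cells/well and dosed after 5 h with compound in DMSO (217-fold dilution). After 16 h at 37C, CCF4-AM substrate was added for 2 h, and the 460/530 nm emission ratio was scored as gain-of-signal versus DMSO.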

[7] = target: Cellular tumor antigen p53 (Homo sapiens) (UniProt P04637); experiment: TOX21_p53_BLA_p2_ratio: Tox21 HCT-116 p53 Agonism Beta-lactamase Assay, Ratio, Phase 2 (AID 2283592)
How it was run: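 HCT116 p53-bla; 4000 cells/well; 5 h pre-incubation; cpd in DMSO, 217-fold dilution; 16 h 37C/5% CO2; CCF4-AM 2 h RT; Ex 405, Em 460/530 ratio; DMSO = baseline; positive fitting direction.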

[8] = TOX21_p53_BLA_p2_viability: Viability Assessment in the Tox21 HCT-116 p53 Agonism Beta-lactamase Assay, Phase 2 (AID 2283591);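 note: compound exposure lasted 16 h at 37 °C; actives lower the ATP signal meaning cytotoxicity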
How it was run: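 HCT-116 p53-bla cells (4000/well) rested 5 h at 37C, then received compounds in DMSO (217-fold dilution) for 16 h at 37C, 5% CO2. After the CCF4 read, CellTiter-Glo was added; ATP luminescence was read after 30 min at room temperature.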

Measured: AC50

Sequence of Cellular tumor antigen p53 (Homo sapiens) (P04637 whole entry, looked up): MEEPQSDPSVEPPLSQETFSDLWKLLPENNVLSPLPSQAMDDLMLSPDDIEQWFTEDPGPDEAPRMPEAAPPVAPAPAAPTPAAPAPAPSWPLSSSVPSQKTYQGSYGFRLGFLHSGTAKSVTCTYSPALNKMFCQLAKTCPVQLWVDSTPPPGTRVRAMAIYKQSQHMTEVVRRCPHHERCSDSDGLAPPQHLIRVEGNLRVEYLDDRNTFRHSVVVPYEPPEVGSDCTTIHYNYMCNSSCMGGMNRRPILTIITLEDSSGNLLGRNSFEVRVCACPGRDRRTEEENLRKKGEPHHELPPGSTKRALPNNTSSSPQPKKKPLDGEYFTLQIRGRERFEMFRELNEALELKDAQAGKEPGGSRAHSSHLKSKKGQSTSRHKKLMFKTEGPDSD

Cc1cc(CCC(=O)OCCOCCOCCOC(=O)CCc2cc(C)c(O)c(C(C)(C)C)c2)cc(C(C)(C)C)c1O
inactive: [1] | [2] | [3]

c1ccc2cc(Nc3ccc(Nc4ccc5ccccc5c4)cc3)ccc2c1
active: [4] 73.5 µM
inactive: [1] | [4] | [5] | [6] | [2] | [3]

Nc1ccn([C@H]2CS[C@@H](CO)O2)c(=O)n1
inactive: [7] | [4] | [6] | [3]

C=C(C)C(=O)OCCOC1CC2CC1C1C=CCC21 (stereo not given)
not listed: [3] | [8]
inactive: all other assays above

C[N+](C)(C)CCCCCC[N+](C)(C)C
inactive: [7] | [5] | [6] | [3]

FC(F)(F)COCC(F)(F)F
inactive: [7] | [1] | [4] | [2] | [3]

CCCCOC(=O)CCCCCCCC(=O)OCCCC
inactive: [7] | [6]

Cc1ccc(C)o1
inactive: [8] | [1] | [6] | [3]
